PubChem BioAssay AID1159580 (chemical genetic matrix, 2015)
Where “and” joins values, the source holds several entries; their conditions need not be identical. Identical values can stand only once. In all, about 5,500 compounds went through this assay and about 2,000 (36%) were called active. Inconclusive results (about 18%) are left out. No stated cut-off is given here; in the data, active means normalized growth mostly below about 0.91 (no sharp cut-off); inconclusive means no clear call, values can overlap the other calls; inactive means mostly above about 0.92. Some of the results follow.

Experiment: chemical genetic growth profiling, strain panel (AID 1159580);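 further: tested at 20 µM; growth read once vehicle control cultures reached saturation at 30 °C; 1 = growth at the plate median or of vehicle wells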
Settings: S. cerevisiae deletion strains, growth OD

Measured: normalized growth

COc1c2ccoc2cc2oc(=O)ccc12
inactive: locus YAL021C, strain ccr4, stronger effect = lower value 0.957 | locus YAL026C, strain drs2, stronger effect = lower value 0.936 | locus YAL030W, strain snc1, stronger effect = lower value 0.993 | locus YBL061C, strain skt5, stronger effect = lower value 0.971 | locus YBR021W, strain FUR4, stronger effect = lower value 1.1 | locus YBR023C, strain chs3, stronger effect = lower value 0.968 | locus YBR171W, strain sec66, stronger effect = lower value 0.954 | locus YBR229C, strain ROT2, stronger effect = lower value 0.967 | locus YBR279W, strain paf1, stronger effect = lower value 0.974 | locus YCL011C, strain gbp2, stronger effect = lower value 0.942 | locus YCL016C, strain dcc1, stronger effect = lower value 0.959 | locus YCL061C, strain MRC1, stronger effect = lower value 0.97 | locus YCL069W, strain vba3, stronger effect = lower value 0.968 | locus YCR088W, strain abp1, stronger effect = lower value 0.987 | locus YDL005C, strain med2, stronger effect = lower value 0.996 | locus YDL040C, strain nat1, stronger effect = lower value 0.992 | locus YDL185W, strain tfp1, stronger effect = lower value 0.911 | locus YDR001C, strain nth1, stronger effect = lower value 0.976 | locus YDR069C, strain doa4, stronger effect = lower value 0.96 | locus YDR159W, strain sac3, stronger effect = lower value 1.04 | locus YDR297W, strain sur2, stronger effect = lower value 0.99 | locus YDR335W, strain msn5, stronger effect = lower value 0.953 | locus YDR392W, strain spt3, stronger effect = lower value 0.761 | locus YEL003W, strain gim4, stronger effect = lower value 0.96 | locus YEL037C, strain rad23, stronger effect = lower value 0.942 | locus YEL061C, strain CIN8 (second series), stronger effect = lower value 0.958 | locus YER015W, strain faa2, stronger effect = lower value 0.981 | locus YER016W, strain bim1, stronger effect = lower value 0.973 | locus YER111C, strain swi4, stronger effect = lower value 0.975 | locus YFR010W, strain ubp6, stronger effect = lower value 0.936 | locus YGL167C, strain pmr1, stronger effect = lower value 0.981 | locus YGL173C, strain kem1, stronger effect = lower value 0.96 | locus YGL227W, strain vid30, stronger effect = lower value 0.976 | locus YGL240W, strain doc1, stronger effect = lower value 0.896 | locus YGR229C, strain SMI1, stronger effect = lower value 0.839 | locus YHR013C, strain ard1, stronger effect = lower value 0.856 | locus YHR027C, strain rpn1, stronger effect = lower value 0.983 | locus YIL073C, strain SPO22, stronger effect = lower value 0.757 | locus YJL092W, strain hpr5, stronger effect = lower value 0.976 | locus YJL095W, strain BCK1 (second series), stronger effect = lower value 0.966 | locus YJL115W, strain asf1, stronger effect = lower value 0.967 | locus YJL129C, strain trk1, stronger effect = lower value 1.09 | locus YJL134W, strain LCB3, stronger effect = lower value 0.957 | locus YJL154C, strain vps35, stronger effect = lower value 0.977 | locus YJL164C, strain tpk1, stronger effect = lower value 0.937 | locus YJL166W, strain qcr8, stronger effect = lower value 0.91 | locus YJL168C, strain set2, stronger effect = lower value 0.958 | locus YJL187C, strain SWE1, stronger effect = lower value 1 | locus YJR066W, strain TOR1, stronger effect = lower value 0.829 | locus YKL009W, strain mrt4, stronger effect = lower value 0.914 | locus YKL068W, stronger effect = lower value 0.973 | locus YKR026C, strain gcn3, stronger effect = lower value 0.951 | locus YKR091W, strain srl3, stronger effect = lower value 0.996 | locus YLL001W, strain dnm1, stronger effect = lower value 0.977 | locus YLL026W, stronger effect = lower value 0.98 | locus YLL041C, strain sdh2, stronger effect = lower value 0.992 | locus YLR027C, strain aat2, stronger effect = lower value 0.971 | locus YLR039C, strain RIC1, stronger effect = lower value 0.906 | locus YLR102C, strain apc9, stronger effect = lower value 0.929 | locus YLR113W, strain HOG1, stronger effect = lower value 0.948 | locus YLR221C, strain rsa3, stronger effect = lower value 0.941 | locus YLR258W, strain gsy2, stronger effect = lower value 0.975 | locus YLR262C, strain YPT6 (second series), stronger effect = lower value 1.09 | locus YLR320W, strain mms22, stronger effect = lower value 0.887 | locus YLR342W, strain FKS1, stronger effect = lower value 1.01 | locus YLR357W, strain rsc2, stronger effect = lower value 1.13 | locus YLR370C, strain arc18, stronger effect = lower value 0.969 | locus YLR384C, strain iki3, stronger effect = lower value 0.956 | locus YMR058W, strain fet3, stronger effect = lower value 0.953 | locus YMR125W, strain sto1, stronger effect = lower value 1.03 | locus YMR129W, stronger effect = lower value 0.977 | locus YMR205C, strain PFK2, stronger effect = lower value 1.03 | locus YMR231W, strain pep5, stronger effect = lower value 0.983 | locus YMR307W, strain GAS1, stronger effect = lower value 0.974 | locus YNL071W, strain lat1, stronger effect = lower value 0.972 | locus YNL183C, strain NPR1, stronger effect = lower value 0.858 | locus YNL209W, strain ssb2, stronger effect = lower value 0.976 | locus YNL322C, strain KRE1 (second series), stronger effect = lower value 1.02 | locus YNR049C, strain mso1, stronger effect = lower value 0.991 | locus YOL012C, strain htz1 0.31 | locus YOR070C, strain gyp1, stronger effect = lower value 0.979 | locus YOR080W, strain dia2, stronger effect = lower value 0.979 | locus YOR265W, strain rbl2, stronger effect = lower value 0.989 | locus YOR290C, strain snf2, stronger effect = lower value 0.877 | locus YOR316C, strain cot1, stronger effect = lower value 0.975 | locus YPL078C, strain atp4, stronger effect = lower value 0.893 | locus YPL240C, strain hsp82, stronger effect = lower value 0.973 | locus YPL256C, strain CLN2, stronger effect = lower value 0.907 | locus YPR119W, strain clb2, stronger effect = lower value 0.964 | locus YPR141C, strain kar3, stronger effect = lower value 0.997
active: locus YBR009C, strain hhf1, stronger effect = lower value 0.886 | locus YBR231C, strain swc5, stronger effect = lower value 0.872 | locus YCL029C, strain bik1, stronger effect = lower value 0.647 | locus YDL035C, strain GPR1, stronger effect = lower value 0.734 | locus YDL074C, strain BRE1, stronger effect = lower value 0.544 | locus YDL101C, strain DUN1, stronger effect = lower value 0.613 | locus YDL134C, strain PPH21, stronger effect = lower value 0.703 | locus YDL192W, strain arf1, stronger effect = lower value 0.674 | locus YDR101C, strain arx1, stronger effect = lower value 0.741 | locus YDR137W, strain rgp1, stronger effect = lower value 1.16 [resistant] | locus YDR162C, strain NBP2, stronger effect = lower value 0.617 | locus YDR195W, strain ref2 1.38 [resistant] | locus YDR318W, strain mcm21, stronger effect = lower value 0.699 | locus YDR388W, stronger effect = lower value 0.814 | locus YDR502C, strain sam2, stronger effect = lower value 0.791 | locus YER110C, stronger effect = lower value 0.863 | locus YER155C, strain BEM2 (second series), stronger effect = lower value 0.653 | locus YER155C, strain BEM2, stronger effect = lower value 0.904 | locus YER167W, strain BCK2, stronger effect = lower value 0.885 | locus YGL078C, strain dbp3, stronger effect = lower value 0.91 | locus YGL086W, strain mad1, stronger effect = lower value 0.719 | locus YGL248W, strain PDE1, stronger effect = lower value 0.718 | locus YGL253W, strain hxk2, stronger effect = lower value 0.903 | locus YGR078C, strain PAC10, stronger effect = lower value 0.706 | locus YGR135W, strain pre9, stronger effect = lower value 0.688 | locus YGR252W, strain gcn5, stronger effect = lower value 0.554 | locus YHR030C, strain SLT2, stronger effect = lower value 0.729 and 0.802 | locus YHR079C, strain IRE1 (second series), stronger effect = lower value 0.854 | locus YHR079C, strain IRE1, stronger effect = lower value 0.801 | locus YHR094C, strain hxt1, stronger effect = lower value 0.922 | locus YHR129C, strain ARP1, stronger effect = lower value 0.863 | locus YHR142W, strain chs7, stronger effect = lower value 0.826 | locus YHR200W, strain rpn10, stronger effect = lower value 0.636 | locus YIL066C, strain RNR3, stronger effect = lower value 0.805 | locus YIL125W, strain kgd1, stronger effect = lower value 0.869 | locus YIR030C, strain dcg1, stronger effect = lower value 0.818 | locus YJL095W, strain BCK1, stronger effect = lower value 0.337 and 0.817 | locus YJL187C, strain SWE1 (second series), stronger effect = lower value 0.766 | locus YKL085W, strain MDH1 (second series), stronger effect = lower value 0.915 | locus YKL085W, strain MDH1, stronger effect = lower value 0.915 | locus YKL160W, strain elf1, stronger effect = lower value 0.902 | locus YKL190W, strain CNB1, stronger effect = lower value 0.898 | locus YKR001C, strain vps1, stronger effect = lower value 0.44 | locus YLR058C, strain SHM2, stronger effect = lower value 0.783 | locus YLR268W, strain sec22, stronger effect = lower value 0.71 | locus YLR371W, strain rom2, stronger effect = lower value 0.573 | locus YLR418C, strain cdc73, stronger effect = lower value 0.494 | locus YML016C, strain PPZ1, stronger effect = lower value 0.809 | locus YML032C, strain rad52, stronger effect = lower value 0.411 | locus YML120C, strain ndi1, stronger effect = lower value 0.901 | locus YML124C, strain tub3, stronger effect = lower value 0.872 | locus YMR078C, strain ctf18, stronger effect = lower value 0.878 | locus YMR223W, strain ubp8, stronger effect = lower value 0.764 | locus YNL067W, strain RPL9B, stronger effect = lower value 0.791 | locus YNL233W, strain BNI4, stronger effect = lower value 0.74 | locus YNL248C, strain rpa49, stronger effect = lower value 0.575 | locus YNL250W, strain rad50, stronger effect = lower value 0.856 | locus YNL271C, strain bni1, stronger effect = lower value 0.858 | locus YNL298W, strain CLA4, stronger effect = lower value 0.77 | locus YNL307C, strain MCK1, stronger effect = lower value 0.666 | locus YNR052C, strain pop2, stronger effect = lower value 0.737 | locus YOL006C, strain TOP1, stronger effect = lower value 0.419 | locus YOL147C, strain pex11, stronger effect = lower value 0.757 | locus YOR001W, strain rrp6, stronger effect = lower value 0.87 | locus YOR061W, strain CKA2, stronger effect = lower value 0.872 | locus YOR069W, strain VPS5, stronger effect = lower value 0.852 | locus YOR083W, strain WHI5, stronger effect = lower value 0.799 | locus YOR106W, strain vam3, stronger effect = lower value 0.854 | locus YOR136W, strain idh2, stronger effect = lower value 0.888 | locus YOR144C, strain elg1, stronger effect = lower value 0.852 | locus YOR184W, strain ser1, stronger effect = lower value 0.46 | locus YOR231W, strain MKK1, stronger effect = lower value 0.83 | locus YOR270C, strain vph1, stronger effect = lower value 0.751 | locus YPL051W, strain arl3, stronger effect = lower value 0.91 | locus YPL106C, strain sse1, stronger effect = lower value 0.78 | locus YPR163C, strain tif3, stronger effect = lower value 0.672 | locus YPR167C, strain met16, stronger effect = lower value 0.775 | strain wtn01, stronger effect = lower value 0.731
